This is part of a sample that, as a whole, favours compounds with a hit. Of some 83,000 tested, about 20% had one in any assay.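 A percent growth of 40 corresponds to 60% growth inhibition; 0 means no net growth; -100 means all cells died. Active threshold: below 10.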 A number with no mark means an inactive call. Active and inactive are the calls of the source.
Legend:
Test in all cases: NCI-60 one-dose screen, 48 h (100 = growth as untreated, 0 = no growth, -100 = all killed)
Settings in all cases: 10 µM unless noted
BT-549 breast = test system: BT-549 breast
MDA-MB-435 melanoma = test system: MDA-MB-435 melanoma
SW-620 colon = test system: SW-620 colon
MCF7 breast = test system: MCF7 breast
HCT-116 colon = test system: HCT-116 colon
HCC-2998 colon = test system: HCC-2998 colon
KM12 colon = test system: KM12 colon

| Structure (SMILES) | growth (BT-549 breast) | growth (MDA-MB-435 melanoma) | growth (SW-620 colon) | growth (MCF7 breast) | growth (HCT-116 colon) | growth (HCC-2998 colon) | growth (KM12 colon) |
| --- | --- | --- | --- | --- | --- | --- | --- |
| CCN1CCN(S(=O)(=O)c2oc(-c3ccc(Cl)cc3)nc2C#N)CC1 | 93.6% | 62.6% | -23.6% (active) | 31.3% | 11.6% | 115% | 91.7% |
| O=C1Nc2cc(Cl)ccc2/C1=C\c1ccc(OCc2ccc(Br)cc2F)cc1 | -69.3% (active) | -37.7% (active) | -49.7% (active) | 9.35% (active) | -95% (active) | 17% | -31.9% (active) |
| O=C1/C(=C/C2=Cc3ccccc3OC2)SC(=S)N1c1ccc(F)cc1 | 100% | 101% | 107% | 90.6% | 99.1% | 107% | 97.5% |
| Cn1cc(-c2cc(N)n3nc(-c4cn(C)c5ccc(Br)cc45)cc3n2)c2cc(Br)ccc21 | 105% | 30.8% | 1.21% (active) | 1.35% (active) | 57% | 82.5% | 64.8% |
| Nc1nc(N)c2c(n1)NC(c1ccc(C(F)(F)F)cc1)CC(c1ccc(Nc3nc(NCCO)nc(Nc4ccc(Cl)cc4)n3)cc1)=N2 (centres undefined) | -28.7% (active) | -61.5% (active) | -66.6% (active) | -52.5% (active) | -85.3% (active) | -86.6% (active) | -65.3% (active) |
| Cc1cccc2sc(/N=C(\N)C(Cl)(Cl)Cl)nc12 | 117% | 103% | 103% | 85% | 101% | 111% | 97.5% |
| COc1cc(/C=C/C(=O)c2cc(OC)c(OC)c(OC)c2)ccc1Oc1nc(NCCO)nc(N2CCOCC2)n1 | -25.1% (active) | 4.93% (active) | -33.6% (active) | 8.4% (active) | -79.3% (active) | -17.5% (active) | -44.6% (active) |
| CCOc1ccc([C@H]2C(C(=O)c3ccc(Cl)cc3)C3(N[C@@H]2c2ccccc2)C(=O)Nc2ccc(Br)cc23)cc1 (some centres undefined) | 71.9% | 28.5% | 24.6% | 9.08% (active) | 4.78% (active) | 0.672% (active) | -10.8% (active) |
| O=C(N/N=C/c1ccc(Cl)s1)c1[nH]c2ccc(Br)cc2c1-c1ccccc1 | -18.1% (active) | -8.88% (active) | 25% | 7.95% (active) | -27.5% (active) | 19.9% | 10.5% |
| Clc1ccc2c(NCCCn3ccnc3)c3oc4ccc(Cl)cc4c3nc2c1 | 88.1% | 86.2% | 57% | 53.8% | 81% | 79% | 87.6% |
| C/C(=N/NC(N)=S)c1ccc(Nc2nc(SCC(C)C)nc(-c3ccc(F)cc3)c2C#N)cc1 | 55.8% | 13.1% | 4.45% (active) | 0.17% (active) | 3.84% (active) | 34.8% | 23.5% |
| C#Cc1nc(C2=C(C)/C(=N/OCc3ccccc3)CC2)cs1 | 58.1% | 80.1% | 85.6% | 49.5% | 40.6% | 99.8% | 19.6% |
| COc1ccc(-c2nn3c(-c4ccccc4F)nnc3s2)cc1 | 50.9% | -4.46% (active) | 34.4% | 36.8% | 42% | 70% | 31.8% |
| Cn1ccnc1C(=O)/C=C/c1ccc(NC(=O)Nc2ccccc2)cc1 | -3.85% (active) | -13.3% (active) | 2.15% (active) | 6.81% (active) | 3.54% (active) | -22% (active) | 1.03% (active) |
| COc1cc(OC)c(S(=O)(=O)NNC(=O)c2ccncc2)cc1C(=O)/C=C/c1ccc(C)cc1 | 6.18% (active) | 83.2% | 74.8% | 26.7% | 9.81% (active) | 91.6% | 54.8% |
| CCCC(=O)NC(c1cccnc1)c1cc(C)c2cccnc2c1O (centres undefined) | 69.5% | 59.7% | 33.4% | 10.6% | 8.73% (active) | 64.1% | 38.4% |

| Structure (SMILES) | growth (BT-549 breast) | growth (MDA-MB-435 melanoma) | growth (SW-620 colon) | growth (MCF7 breast) | growth (HCT-116 colon) | growth (HCC-2998 colon) | growth (KM12 colon) |
| --- | --- | --- | --- | --- | --- | --- | --- |
| Cn1cc(-c2cc(N)n3nc(-c4cn(C)c5ccc(F)cc45)cc3n2)c2cc(F)ccc21 | 77.5% | 5.54% (active) | -36.6% (active) | 10% | -92.8% (active) | 1.23% (active) | 6.56% (active) |
| COc1cc(/C=C/C(=O)c2ccccc2)ccc1Oc1nc(NCCO)nc(N2CCOCC2)n1 | 92.4% | 93.1% | 60.9% | 46.9% | 69.5% | 113% | 102% |
| CC(C)(C)Nc1nc2c(OCCc3ccccc3)cccn2c1-c1ccc(Cl)cc1 | 47.7% | 19.2% | 41% | 0.0476% (active) | 8.63% (active) | 24.7% | 32.7% |
| COc1ccc(/C=C2\SC(=Nc3cc(C)[nH]n3)NC2=O)cc1 | 90.5% | 92.4% | 97.1% | 85.5% | 97.2% | 99.8% | 89.8% |
| CC(=O)Nc1cc(F)cc(-c2ccc3[nH]cc(-c4ccccc4)c3n2)c1 | 73.1% | 9.43% (active) | -56.2% (active) | 1.97% (active) | 11.9% | -19% (active) | -41% (active) |
| CCN1C(=S)N(CC)C2C1N=C(SC)N2/N=C/C=C/c1ccccc1[N+](=O)[O-] (centres undefined) | 107% | 94.4% | 99.4% | 76.9% | 82.2% | 112% | 97.6% |
| NS(=O)(=O)c1cccc(Nc2nc(SCC(=O)c3ccc(Cl)cc3)nc3ccccc23)c1 | 26.1% | 77.6% | 79.3% | 65.6% | 76.4% | 112% | 71.7% |
| Nc1ncc(-c2ccc3ncnc(N4CCc5cc(F)c(Cl)cc54)c3c2)cc1CO | -31.1% (active) | -34.4% (active) | 11.1% | 4.61% (active) | 6.3% (active) | 8.47% (active) | 0.831% (active) |
| CCOC(=O)c1csc(NC(=O)CSc2nc3sc4c(c3c(=O)n2-c2ccc(Cl)cc2)CCCC4)n1 | 99% | 93.6% | 103% | 84.3% | 105% | 121% | 109% |
| CC(=O)Oc1ccccc1C(=O)Nc1cc(C(C)C)ccc1C | 37.5% | 11.1% | 23.8% | 9.56% (active) | 11.3% | 20.5% | 11.1% |
| OC1CCc2c(-c3ccc4ncnc(N5CCc6cc(F)c(Cl)cc65)c4c3)cncc21 (centres undefined) | 46.5% | 62.7% | 85.1% | 23.4% | 66.9% | 72.1% | 66.2% |
| N#Cc1c(-c2ccc(Cl)cc2)nc(SCc2ccc([N+](=O)[O-])cc2)nc1N1CCNCC1 | 89.6% | -63.3% (active) | -52.8% (active) | -43.9% (active) | -91.5% (active) | -40.1% (active) | -47.2% (active) |
| O=C(c1ccc(Cl)cc1)C1[C@H](c2ccc(Cl)cc2)[C@@H](c2ccccc2)NC12C(=O)Nc1ccc(Br)cc12 (some centres undefined) | 61.4% | 34.8% | 36.3% | 15.8% | 13.2% | 13.3% | 15.3% |
| COc1ccc(-c2nc3ccc(-c4nnc(SCC(=O)Nc5ccc(C(C)=O)cc5)o4)cc3[nH]2)cc1 | 112% | 102% | 103% | 77.1% | 109% | 111% | 105% |
| COc1cc(OC)c(C2SCC(=O)N2Nc2ncnc3ccccc23)cc1OC (centres undefined) | 105% | 103% | 105% | 91.8% | 107% | 111% | 107% |
| CCCC(=O)NC(c1cccc(N(C)C)c1)c1cc(C)c2cccnc2c1O (centres undefined) | 78.4% | 77.6% | 50% | 35.3% | 22.7% | 57.9% | 54.9% |

Source: PubChem BioAssay (NCI)
